PubChem BioAssay AID2391 (Southern Research Specialized Biocontainment Screening …, 2010)
Out of some 310,000 compounds screened, about 410 (0.13%) were called active. Roughly 2% stayed inconclusive and do not appear here. No rule for the calls is given here. A selection follows. Potency and affinity values are given separately.

Experiment: RSV antiviral activity via CPE protection, HEp-2 cells, primary 10 µM value included (AID 2391)
Conditions: RSV-induced CPE inhibition, at 10 µM, hits give high values

CPE inhibition, inactive:
O=C(CNC(=O)c1ccc(Br)o1)NNC(=O)c1cccc(Cl)c1 -2.18%
O=C1N=c2ccccc2=C1c1sc(NS(=O)(=O)c2ccccc2)nc1O 4.47%
CCOC(=O)N1CCC(N2CCCC(CO)(Cc3ccccc3C)C2)CC1 (stereo not given) 0.07%
CC(=O)c1cccc(NC(=O)c2csc3c2CCCCC3)c1 13.4%
N#Cc1ccccc1CSc1ncccc1C(=O)O -0.85%
CCOC(=O)C1=C(NC(=S)NC(=O)c2ccccc2)c2ccccc2CC1(C)C 7.06%
CCOC(=O)C1=C(NC(=S)NC(=O)c2ccccc2)c2ccccc2CC1(C)CC (stereo not given) 43.2%
CCOc1cc(/C=C2\SC(=NC)N(C)C2=O)c(Br)cc1OC(C)=O 1.71%
Cc1cccc(C)c1OCc1n[nH]c(=S)o1 0.21%
Cc1ccc2c(c1)COc1c3ccc(C(=O)NC(C)C)cc3nn1-2 16.2%
Cc1ccc2c(c1)COc1c3ccc(C(=O)N[C@@H](CO)C(C)C)cc3nn1-2 15%
CCN(CC)CCN(Cc1cc2cc3c(cc2[nH]c1=O)OCO3)C(=S)NCc1ccco1 -1.07%
CCOC(=O)CN1C(=O)N[C@@H](c2ccccc2)C(C(C)=O)=C1C 2.81%
CCOC(=O)CN1C(=O)N[C@@H](c2cccc(F)c2)C(C(=O)OC)=C1C 9.26%
OC(CNC1CCCC1)COc1ccc(Cl)cc1 (stereo not given) -0.21%
COc1ccc(OC)c(CN2CCC(CO)(CCOc3ccccc3)CC2)c1 -2.58%
O=C(COc1ccccc1)Nc1nc2c(s1)CCCC2 14%
O=C(Nc1nc2c(s1)CCCC2)c1cccc(S(=O)(=O)N2CCCc3ccccc32)c1 7.22%
O=C(CCCc1cccs1)Nc1nc2c(s1)CCCC2 1.81%
O=C(Nc1nc2c(s1)CCCC2)c1ccc(S(=O)(=O)N2CCCc3ccccc32)cc1 1.63%
COc1ccc(OCC(=O)Nc2nc3c(s2)CCCC3)cc1 6.78%
O=C(Nc1nc2c(s1)CCCC2)c1cccs1 14.3%
COC(=O)c1ccc(C(C(=O)NC2CCCCC2)N(Cc2ccc(F)cc2)C(=O)Cc2cccs2)cc1 (stereo not given) 7.57%
CC(=O)OCCNC(=O)Cn1cnc2c1c(=O)n(C)c(=O)n2C 0.79%
COc1ccc(C2CC(C(F)(F)F)n3nc(C(N)=O)c(Cl)c3N2)cc1OC (stereo not given) 3.38%
CC1CCN(CC(=O)Nc2ccc(S(=O)(=O)N3CCCCC3)cc2)CC1 -0.34%
Cc1ccc(N2CC(C(=O)Nc3ccc(S(=O)(=O)N4CCOCC4)cc3)CC2=O)cc1 (stereo not given) -0.55%
COc1ccc(CCNC(C)=O)cc1 3.67%
CCOC(=O)C1(Cc2cccc(OC)c2)CCN(CCO)CC1 -1.67%
Cc1c(C(=O)N(C)Cc2cccc(F)c2)oc2c(Cl)cccc12 18%
COc1cc2c(-c3ccccc3O)nc3c(c(C)nn3-c3ccccc3)c2cc1OC 1.81%
COc1cc(-c2nc3c(c(C)nn3-c3ccccc3)c3cc(OC)c(OC)cc23)ccc1O 57.5%
Cc1ccc(Nc2nc(CSc3nnc(-c4ccncc4)n3C)cs2)cc1 1.07%
Cc1cc(C)n2nc(SCc3c(F)cccc3Cl)nc2n1 0.85%
CN(CCO)S(=O)(=O)c1ccc2c(c1)C(=NO)c1cc(S(=O)(=O)N(C)CCO)ccc1-2 -0.46%
CN(C)S(=O)(=O)c1ccc2c(c1)C(=NO)c1cc(S(=O)(=O)N(C)C)ccc1-2 2.67%
CCS(=O)(=O)N1CCN(c2ccccn2)CC1 -0.21%
Cn1nnnc1SCC(=O)N(C1CCCCC1)C1CCS(=O)(=O)C1 (stereo not given) -0.03%
CCC(=O)NCCc1nc2cc(NC(=O)Nc3ccccc3)ccc2n1C 1.28%
CC(NC(=O)c1ccc(F)cc1Cl)C1CC2CCC1C2 (stereo not given) 1.15%
COCc1cc(C)nc(SCC(=O)Nc2cc(C(F)(F)F)ccc2N2CCOCC2)c1C#N 1.23%
COCc1cc(C)nc(SCC(=O)Nc2ccc(N3CCOCC3)cc2)c1C#N 1.56%
CC(=O)CC(C)(C)n1nnc(-c2ccccc2)n1 1.03%
COc1ccc(CNC(=O)N2CCN(c3ccc(F)cc3)CC2)cc1 0.79%
Cn1c(SCc2ccccc2)nnc1-c1ccco1 3.37%
Nn1c(SCc2cccc3ccccc23)nnc1-c1ccco1 0.35%
Cc1ccc(SCCOCCN2CCOCC2)cc1 -1.12%
Cc1sc2nc(C(C)C)nc(SCC(=O)N3c4ccccc4CC3C)c2c1C (stereo not given) 16.1%
Cc1sc2nc(C3CC3)nc(SCC(=O)N3CCCc4ccccc43)c2c1C 20.9%
Cc1sc2nc(C3CC3)nc(SCC(=O)N3CCc4ccccc4C3)c2c1C 1.85%
CCc1nc(SCC(=O)N2CC(=O)Nc3ccccc32)c2c(C)c(C)sc2n1 0.22%
COc1ccccc1N=Nc1nc(-c2ccccc2)c(-c2ccccc2)[nH]1 12.4%
CC(C)CNC(=O)COC(=O)CNC(=O)c1cc(Cl)cc([N+](=O)[O-])c1 1.69%
COC(=O)C1=C(C)N(c2ccccc2)/C(=C/c2ccco2)C1=O 0.77%
CCc1ccc(NCCC(=O)c2ccc(Br)cc2)cc1 0.86%
CCS(=O)(=O)N1CCCC(C(=O)Oc2ccc(Br)cc2)C1 (stereo not given) -0.04%
O=C(O)c1cccc(NC(=O)c2cn(-c3ccccc3)nc2-c2ccc([N+](=O)[O-])cc2)c1 19%
COc1ccc(-c2oc(=O)c3cc(OC)c(OC)cc3c2/C=C/c2ccc(F)cc2)cc1 5.33%
COc1cc(OC)cc(-c2oc(=O)c3cc(OC)c(OC)cc3c2/C=C/c2ccc(F)cc2)c1 3.91%
Cc1cc(N(C(=O)c2ccco2)C(C(=O)NC2CCCCC2)c2ccccc2)ccc1-n1cnnn1 (stereo not given) 0.41%
